The results in this text go back to ChEMBL document CHEMBL1961873, “Compounds: GSK PKIS; Assays: Nanosyn kinase panel” (2012).

Assay [1] deals with T1, Inhibitor of nuclear factor kappa-B kinase subunit epsilon (Homo sapiens) (UniProt Q14164).
T1 sequence (whole entry): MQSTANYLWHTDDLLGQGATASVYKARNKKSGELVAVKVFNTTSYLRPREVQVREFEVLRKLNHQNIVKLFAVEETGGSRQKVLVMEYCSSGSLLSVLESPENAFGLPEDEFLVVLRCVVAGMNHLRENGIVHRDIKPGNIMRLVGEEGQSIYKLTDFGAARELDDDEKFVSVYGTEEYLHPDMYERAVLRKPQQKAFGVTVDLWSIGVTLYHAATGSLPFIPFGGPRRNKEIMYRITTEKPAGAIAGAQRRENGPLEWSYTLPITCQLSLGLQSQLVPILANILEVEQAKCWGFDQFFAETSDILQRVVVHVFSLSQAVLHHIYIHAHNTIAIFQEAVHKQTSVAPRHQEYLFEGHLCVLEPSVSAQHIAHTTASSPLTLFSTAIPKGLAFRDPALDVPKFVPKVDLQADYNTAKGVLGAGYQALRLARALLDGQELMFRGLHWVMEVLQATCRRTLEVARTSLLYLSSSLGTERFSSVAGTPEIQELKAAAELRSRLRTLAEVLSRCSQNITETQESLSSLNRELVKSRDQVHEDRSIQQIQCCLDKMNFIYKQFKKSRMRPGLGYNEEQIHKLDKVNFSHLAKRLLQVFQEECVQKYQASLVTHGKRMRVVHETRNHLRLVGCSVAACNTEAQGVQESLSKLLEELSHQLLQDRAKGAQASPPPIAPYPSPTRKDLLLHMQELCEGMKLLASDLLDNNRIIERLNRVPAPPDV
The settings on record: at 1 µM.

Assay [2] deals with T2, Serine/threonine-protein kinase Nek1 (Homo sapiens) (UniProt Q96PY6).
T2 sequence (whole entry): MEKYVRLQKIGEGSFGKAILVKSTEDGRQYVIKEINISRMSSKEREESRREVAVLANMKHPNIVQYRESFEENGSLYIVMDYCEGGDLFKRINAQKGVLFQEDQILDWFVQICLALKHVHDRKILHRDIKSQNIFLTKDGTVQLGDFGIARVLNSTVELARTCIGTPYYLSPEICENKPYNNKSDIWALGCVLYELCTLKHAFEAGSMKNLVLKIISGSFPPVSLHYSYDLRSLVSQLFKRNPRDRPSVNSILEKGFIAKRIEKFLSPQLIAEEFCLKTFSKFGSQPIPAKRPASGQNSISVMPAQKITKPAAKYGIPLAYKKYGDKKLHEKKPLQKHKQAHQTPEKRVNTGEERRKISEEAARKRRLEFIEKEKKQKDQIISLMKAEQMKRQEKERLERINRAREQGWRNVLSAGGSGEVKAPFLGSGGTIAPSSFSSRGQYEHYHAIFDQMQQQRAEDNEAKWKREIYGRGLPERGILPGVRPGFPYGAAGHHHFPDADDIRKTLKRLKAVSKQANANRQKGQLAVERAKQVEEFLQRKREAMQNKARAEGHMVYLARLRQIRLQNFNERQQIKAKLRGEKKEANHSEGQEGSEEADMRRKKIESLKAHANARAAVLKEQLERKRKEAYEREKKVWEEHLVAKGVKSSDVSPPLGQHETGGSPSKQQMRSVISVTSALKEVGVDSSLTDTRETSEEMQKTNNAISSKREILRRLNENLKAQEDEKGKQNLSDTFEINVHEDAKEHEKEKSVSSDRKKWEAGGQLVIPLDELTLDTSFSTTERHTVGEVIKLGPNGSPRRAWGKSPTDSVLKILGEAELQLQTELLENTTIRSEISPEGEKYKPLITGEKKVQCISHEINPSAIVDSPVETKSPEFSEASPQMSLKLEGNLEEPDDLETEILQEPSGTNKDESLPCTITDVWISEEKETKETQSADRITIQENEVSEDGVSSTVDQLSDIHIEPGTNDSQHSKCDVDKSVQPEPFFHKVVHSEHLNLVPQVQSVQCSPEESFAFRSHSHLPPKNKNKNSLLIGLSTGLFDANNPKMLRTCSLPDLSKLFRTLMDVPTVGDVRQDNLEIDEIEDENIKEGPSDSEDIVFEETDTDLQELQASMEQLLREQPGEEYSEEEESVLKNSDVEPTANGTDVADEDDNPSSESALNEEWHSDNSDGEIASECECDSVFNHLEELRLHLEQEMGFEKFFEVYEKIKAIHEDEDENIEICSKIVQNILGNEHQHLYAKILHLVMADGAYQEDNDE
The settings on record: at 0.1 µM.

Assay [3] has as its target T2, Serine/threonine-protein kinase Nek1 (Homo sapiens). The settings on record: at 1 µM.
For assay [4], the target named is T3, Serine/threonine-protein kinase Nek2 (Homo sapiens) (UniProt P51955).
T3 sequence (whole entry): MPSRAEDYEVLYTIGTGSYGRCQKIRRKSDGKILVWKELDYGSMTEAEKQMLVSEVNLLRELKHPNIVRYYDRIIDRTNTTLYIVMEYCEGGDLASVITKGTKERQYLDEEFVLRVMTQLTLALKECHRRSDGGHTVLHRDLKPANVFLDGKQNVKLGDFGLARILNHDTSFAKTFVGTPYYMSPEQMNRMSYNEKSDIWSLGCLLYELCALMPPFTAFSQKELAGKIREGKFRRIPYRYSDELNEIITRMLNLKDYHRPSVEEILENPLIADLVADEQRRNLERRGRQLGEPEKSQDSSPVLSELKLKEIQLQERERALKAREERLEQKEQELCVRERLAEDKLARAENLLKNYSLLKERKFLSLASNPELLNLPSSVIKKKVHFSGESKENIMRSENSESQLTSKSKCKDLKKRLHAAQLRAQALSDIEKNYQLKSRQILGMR
The settings on record: at 0.1 µM.

Assay [5] addresses T3, Serine/threonine-protein kinase Nek2 (Homo sapiens). The settings on record: at 1 µM.
The target in assay [6] is Serine/threonine-protein kinase Nek6 (Homo sapiens) (UniProt Q9HC98). The settings on record: at 0.1 µM.
The target is the same in assay [7]. The settings on record: at 1 µM.
For assay [8], the target named is Serine/threonine-protein kinase Nek7 (Homo sapiens) (UniProt Q8TDX7). The settings on record: at 0.1 µM.
Assay [9] has the same target. The settings on record: at 1 µM.
For assay [10], the target named is T4, Serine/threonine-protein kinase Nek9 (Homo sapiens) (UniProt Q8TD19).
T4 sequence (whole entry): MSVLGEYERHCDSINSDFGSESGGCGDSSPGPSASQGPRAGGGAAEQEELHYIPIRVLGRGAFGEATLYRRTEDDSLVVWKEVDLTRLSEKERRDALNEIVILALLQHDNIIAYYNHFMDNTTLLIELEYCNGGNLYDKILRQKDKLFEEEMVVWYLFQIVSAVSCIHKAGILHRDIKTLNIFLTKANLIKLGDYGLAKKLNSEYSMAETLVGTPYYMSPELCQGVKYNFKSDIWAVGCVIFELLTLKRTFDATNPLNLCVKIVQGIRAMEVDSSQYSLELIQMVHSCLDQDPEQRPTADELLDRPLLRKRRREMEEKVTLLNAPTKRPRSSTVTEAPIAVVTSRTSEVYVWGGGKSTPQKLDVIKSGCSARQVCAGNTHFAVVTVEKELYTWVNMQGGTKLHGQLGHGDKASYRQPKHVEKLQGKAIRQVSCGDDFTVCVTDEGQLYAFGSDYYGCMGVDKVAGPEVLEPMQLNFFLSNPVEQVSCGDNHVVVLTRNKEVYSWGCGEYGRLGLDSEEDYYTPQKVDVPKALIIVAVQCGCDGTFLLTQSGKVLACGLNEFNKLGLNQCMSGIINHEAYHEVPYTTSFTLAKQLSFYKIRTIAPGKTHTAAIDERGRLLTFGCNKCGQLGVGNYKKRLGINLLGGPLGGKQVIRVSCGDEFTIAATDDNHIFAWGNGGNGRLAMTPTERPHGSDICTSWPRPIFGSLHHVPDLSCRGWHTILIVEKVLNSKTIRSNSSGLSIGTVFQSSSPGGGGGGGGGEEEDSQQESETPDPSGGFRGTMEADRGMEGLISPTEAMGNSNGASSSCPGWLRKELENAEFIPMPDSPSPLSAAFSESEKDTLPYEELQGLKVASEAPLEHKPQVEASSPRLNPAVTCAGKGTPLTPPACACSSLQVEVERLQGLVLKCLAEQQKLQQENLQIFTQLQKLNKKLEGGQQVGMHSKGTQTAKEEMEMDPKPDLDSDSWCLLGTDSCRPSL
The settings on record: at 0.1 µM.

In assay [11] the target is T4, Serine/threonine-protein kinase Nek9 (Homo sapiens). The settings on record: at 1 µM.
The target of assay [12] is Serine/threonine-protein kinase PLK1 (Homo sapiens) (UniProt P53350). The settings on record: at 0.1 µM.
Assay [13] has the same target. The settings on record: at 1 µM.
For assay [14], the target named is T5, Dual specificity protein kinase TTK (Homo sapiens) (UniProt P33981).
T5 sequence (whole entry): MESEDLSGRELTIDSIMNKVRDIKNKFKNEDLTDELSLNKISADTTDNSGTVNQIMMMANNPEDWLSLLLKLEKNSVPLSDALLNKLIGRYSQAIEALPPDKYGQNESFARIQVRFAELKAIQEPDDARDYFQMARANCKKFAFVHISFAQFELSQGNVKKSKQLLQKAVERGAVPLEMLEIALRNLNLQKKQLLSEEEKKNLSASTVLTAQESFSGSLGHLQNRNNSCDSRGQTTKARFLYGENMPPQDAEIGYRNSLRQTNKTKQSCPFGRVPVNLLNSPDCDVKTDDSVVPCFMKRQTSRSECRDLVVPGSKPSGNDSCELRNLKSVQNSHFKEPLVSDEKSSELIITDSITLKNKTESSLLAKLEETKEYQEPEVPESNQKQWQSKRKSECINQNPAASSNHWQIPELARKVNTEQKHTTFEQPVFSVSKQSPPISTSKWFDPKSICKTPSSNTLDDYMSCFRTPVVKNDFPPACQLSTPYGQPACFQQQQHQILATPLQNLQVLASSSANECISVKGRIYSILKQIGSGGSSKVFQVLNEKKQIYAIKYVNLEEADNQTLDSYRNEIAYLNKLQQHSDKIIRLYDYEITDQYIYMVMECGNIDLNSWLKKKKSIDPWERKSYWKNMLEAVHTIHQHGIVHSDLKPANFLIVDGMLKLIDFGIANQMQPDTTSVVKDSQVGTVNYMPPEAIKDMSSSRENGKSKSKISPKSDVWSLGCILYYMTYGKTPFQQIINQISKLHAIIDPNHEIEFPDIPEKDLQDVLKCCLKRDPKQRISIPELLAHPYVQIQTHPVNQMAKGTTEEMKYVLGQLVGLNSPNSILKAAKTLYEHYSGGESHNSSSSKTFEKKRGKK
The settings on record: at 0.1 µM.

Assay [15] relates to T6, Receptor-type tyrosine-protein kinase FLT3 (Homo sapiens), P36888 [D835Y].
T6 sequence (whole entry): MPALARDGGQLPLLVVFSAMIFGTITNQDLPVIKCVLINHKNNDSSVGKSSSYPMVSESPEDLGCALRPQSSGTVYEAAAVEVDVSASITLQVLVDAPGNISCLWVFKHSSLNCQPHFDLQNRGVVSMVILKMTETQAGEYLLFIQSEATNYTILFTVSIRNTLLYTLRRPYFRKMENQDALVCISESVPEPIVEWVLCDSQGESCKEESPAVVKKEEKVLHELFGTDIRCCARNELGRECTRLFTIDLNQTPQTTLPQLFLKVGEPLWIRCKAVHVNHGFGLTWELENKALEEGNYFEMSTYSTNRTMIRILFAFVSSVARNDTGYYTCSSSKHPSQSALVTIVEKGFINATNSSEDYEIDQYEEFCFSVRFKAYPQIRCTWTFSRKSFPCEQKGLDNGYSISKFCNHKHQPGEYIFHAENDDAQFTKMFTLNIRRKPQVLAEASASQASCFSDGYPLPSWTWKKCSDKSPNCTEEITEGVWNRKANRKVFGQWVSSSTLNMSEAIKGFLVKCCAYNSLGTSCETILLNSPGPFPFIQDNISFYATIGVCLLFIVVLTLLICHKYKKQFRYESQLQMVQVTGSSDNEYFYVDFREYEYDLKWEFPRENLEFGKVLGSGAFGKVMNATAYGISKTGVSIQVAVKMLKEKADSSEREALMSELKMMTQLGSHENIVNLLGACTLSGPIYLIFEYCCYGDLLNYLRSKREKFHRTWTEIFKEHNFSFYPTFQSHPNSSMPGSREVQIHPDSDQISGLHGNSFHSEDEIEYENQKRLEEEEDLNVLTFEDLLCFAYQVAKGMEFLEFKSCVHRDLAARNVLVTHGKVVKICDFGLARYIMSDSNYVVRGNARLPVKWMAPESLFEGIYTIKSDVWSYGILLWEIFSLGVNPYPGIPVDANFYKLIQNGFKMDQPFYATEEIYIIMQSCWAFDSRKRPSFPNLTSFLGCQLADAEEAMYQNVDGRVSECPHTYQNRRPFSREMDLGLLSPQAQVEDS
The settings on record: at 1 µM.

In assay [16] the target is Vascular endothelial growth factor receptor 3 (Homo sapiens) (UniProt P35916). The settings on record: at 0.1 µM.
The target is the same in assay [17]. The settings on record: at 1 µM.
In assay [18] the target is Macrophage colony-stimulating factor 1 receptor (Homo sapiens) (UniProt P07333). The settings on record: at 0.1 µM.
The target is the same in assay [19]. The settings on record: at 1 µM.
The target in assay [20] is Tyrosine-protein kinase Fyn (Homo sapiens) (UniProt P06241). The settings on record: at 0.1 µM.

A word on the inhibition: it is the change of the read-out against control, counted positive when it falls.

Macrophage colony-stimulating factor 1 receptor (Homo sapiens), sequence (P07333 whole entry): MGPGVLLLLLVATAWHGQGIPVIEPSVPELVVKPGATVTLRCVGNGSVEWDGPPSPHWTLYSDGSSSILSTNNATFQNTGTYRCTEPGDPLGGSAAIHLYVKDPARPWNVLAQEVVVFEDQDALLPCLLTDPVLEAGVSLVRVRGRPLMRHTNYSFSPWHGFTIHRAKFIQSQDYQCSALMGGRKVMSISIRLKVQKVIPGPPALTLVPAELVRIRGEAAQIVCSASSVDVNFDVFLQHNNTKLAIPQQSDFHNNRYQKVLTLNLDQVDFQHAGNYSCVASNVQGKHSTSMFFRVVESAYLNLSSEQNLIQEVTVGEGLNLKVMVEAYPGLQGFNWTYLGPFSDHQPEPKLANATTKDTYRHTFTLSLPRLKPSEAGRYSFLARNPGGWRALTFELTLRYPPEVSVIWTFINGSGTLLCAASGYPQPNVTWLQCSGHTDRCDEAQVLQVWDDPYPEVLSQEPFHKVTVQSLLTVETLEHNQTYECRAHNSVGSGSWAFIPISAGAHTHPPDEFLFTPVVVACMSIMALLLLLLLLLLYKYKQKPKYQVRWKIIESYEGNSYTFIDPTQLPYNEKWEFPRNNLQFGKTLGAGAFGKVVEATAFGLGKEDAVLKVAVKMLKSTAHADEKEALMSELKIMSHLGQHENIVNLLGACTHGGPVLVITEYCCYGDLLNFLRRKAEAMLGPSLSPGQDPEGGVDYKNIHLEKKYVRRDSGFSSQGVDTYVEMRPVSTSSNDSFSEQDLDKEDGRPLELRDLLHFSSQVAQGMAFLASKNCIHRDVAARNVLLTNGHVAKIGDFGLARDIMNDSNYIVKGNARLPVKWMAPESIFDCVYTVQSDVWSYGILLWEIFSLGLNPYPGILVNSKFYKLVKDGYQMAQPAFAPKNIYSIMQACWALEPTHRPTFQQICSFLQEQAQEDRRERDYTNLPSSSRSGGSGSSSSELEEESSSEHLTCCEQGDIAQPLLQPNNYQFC
Serine/threonine-protein kinase Nek6 (Homo sapiens), sequence (Q9HC98 whole entry): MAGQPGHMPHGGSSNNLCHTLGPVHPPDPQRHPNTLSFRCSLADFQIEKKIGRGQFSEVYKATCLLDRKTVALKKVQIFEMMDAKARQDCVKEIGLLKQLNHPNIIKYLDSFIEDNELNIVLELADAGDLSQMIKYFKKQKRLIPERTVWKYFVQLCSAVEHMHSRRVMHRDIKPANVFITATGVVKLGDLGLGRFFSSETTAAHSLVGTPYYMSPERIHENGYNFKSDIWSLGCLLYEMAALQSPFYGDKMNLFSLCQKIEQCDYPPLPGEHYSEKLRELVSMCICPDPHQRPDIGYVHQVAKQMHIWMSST
Serine/threonine-protein kinase PLK1 (Homo sapiens), sequence (P53350 whole entry): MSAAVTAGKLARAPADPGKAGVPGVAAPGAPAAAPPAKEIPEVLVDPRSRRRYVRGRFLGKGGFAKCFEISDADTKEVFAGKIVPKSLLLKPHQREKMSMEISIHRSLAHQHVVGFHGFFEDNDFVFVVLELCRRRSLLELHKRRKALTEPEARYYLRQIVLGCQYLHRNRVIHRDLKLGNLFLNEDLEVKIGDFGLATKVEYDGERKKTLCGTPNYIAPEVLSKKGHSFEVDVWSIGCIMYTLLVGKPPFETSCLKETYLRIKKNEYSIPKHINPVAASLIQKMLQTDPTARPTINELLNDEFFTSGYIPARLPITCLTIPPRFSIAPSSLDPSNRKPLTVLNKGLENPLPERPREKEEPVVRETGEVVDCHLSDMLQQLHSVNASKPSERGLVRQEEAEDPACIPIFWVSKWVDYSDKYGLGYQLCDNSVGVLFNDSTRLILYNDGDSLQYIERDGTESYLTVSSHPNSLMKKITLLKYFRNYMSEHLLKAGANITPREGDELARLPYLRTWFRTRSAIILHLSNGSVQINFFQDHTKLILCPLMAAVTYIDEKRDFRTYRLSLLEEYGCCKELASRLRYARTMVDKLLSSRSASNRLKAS
Serine/threonine-protein kinase Nek7 (Homo sapiens), sequence (Q8TDX7 whole entry, looked up): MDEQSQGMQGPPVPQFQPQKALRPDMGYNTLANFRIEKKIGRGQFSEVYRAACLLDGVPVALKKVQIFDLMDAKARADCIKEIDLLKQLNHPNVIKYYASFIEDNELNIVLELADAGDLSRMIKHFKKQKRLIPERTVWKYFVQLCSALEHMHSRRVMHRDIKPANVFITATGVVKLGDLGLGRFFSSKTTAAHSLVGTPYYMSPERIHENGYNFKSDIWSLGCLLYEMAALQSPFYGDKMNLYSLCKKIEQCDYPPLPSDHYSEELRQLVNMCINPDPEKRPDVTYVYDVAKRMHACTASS
Vascular endothelial growth factor receptor 3 (Homo sapiens), sequence (P35916 whole entry): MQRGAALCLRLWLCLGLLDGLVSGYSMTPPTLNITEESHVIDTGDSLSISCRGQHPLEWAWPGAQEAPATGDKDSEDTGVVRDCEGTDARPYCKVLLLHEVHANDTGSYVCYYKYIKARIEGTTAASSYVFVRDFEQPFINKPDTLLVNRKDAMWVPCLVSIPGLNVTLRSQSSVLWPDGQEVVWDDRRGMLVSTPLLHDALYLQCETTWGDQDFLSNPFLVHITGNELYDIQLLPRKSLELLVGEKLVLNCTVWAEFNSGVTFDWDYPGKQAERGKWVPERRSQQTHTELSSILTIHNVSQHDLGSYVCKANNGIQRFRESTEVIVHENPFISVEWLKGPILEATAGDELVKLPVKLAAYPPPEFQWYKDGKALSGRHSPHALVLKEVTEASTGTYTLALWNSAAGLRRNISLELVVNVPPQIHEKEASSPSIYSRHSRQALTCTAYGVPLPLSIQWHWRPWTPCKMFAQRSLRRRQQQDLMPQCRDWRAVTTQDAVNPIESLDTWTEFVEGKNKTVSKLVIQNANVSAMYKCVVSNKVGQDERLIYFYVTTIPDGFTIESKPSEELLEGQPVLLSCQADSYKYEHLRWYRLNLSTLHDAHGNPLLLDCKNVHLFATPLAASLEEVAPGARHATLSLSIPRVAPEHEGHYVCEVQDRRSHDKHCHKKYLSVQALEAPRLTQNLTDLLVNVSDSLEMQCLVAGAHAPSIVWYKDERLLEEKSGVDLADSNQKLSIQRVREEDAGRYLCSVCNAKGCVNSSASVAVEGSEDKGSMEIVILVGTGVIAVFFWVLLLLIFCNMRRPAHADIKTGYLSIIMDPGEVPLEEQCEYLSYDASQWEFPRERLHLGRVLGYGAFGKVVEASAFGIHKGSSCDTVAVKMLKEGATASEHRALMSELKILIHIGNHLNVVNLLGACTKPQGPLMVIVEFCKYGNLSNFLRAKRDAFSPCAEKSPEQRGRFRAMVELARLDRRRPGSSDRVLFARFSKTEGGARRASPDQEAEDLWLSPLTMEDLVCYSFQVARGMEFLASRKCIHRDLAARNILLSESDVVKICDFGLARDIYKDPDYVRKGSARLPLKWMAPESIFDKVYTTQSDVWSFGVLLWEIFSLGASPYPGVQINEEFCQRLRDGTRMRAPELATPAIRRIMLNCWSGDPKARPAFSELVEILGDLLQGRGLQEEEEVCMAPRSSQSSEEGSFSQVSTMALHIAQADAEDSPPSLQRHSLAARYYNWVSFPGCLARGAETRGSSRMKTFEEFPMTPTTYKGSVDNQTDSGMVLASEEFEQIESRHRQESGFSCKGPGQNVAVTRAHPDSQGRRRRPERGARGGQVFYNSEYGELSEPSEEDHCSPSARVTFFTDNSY
Tyrosine-protein kinase Fyn (Homo sapiens), sequence (P06241 2-537 limits assumed): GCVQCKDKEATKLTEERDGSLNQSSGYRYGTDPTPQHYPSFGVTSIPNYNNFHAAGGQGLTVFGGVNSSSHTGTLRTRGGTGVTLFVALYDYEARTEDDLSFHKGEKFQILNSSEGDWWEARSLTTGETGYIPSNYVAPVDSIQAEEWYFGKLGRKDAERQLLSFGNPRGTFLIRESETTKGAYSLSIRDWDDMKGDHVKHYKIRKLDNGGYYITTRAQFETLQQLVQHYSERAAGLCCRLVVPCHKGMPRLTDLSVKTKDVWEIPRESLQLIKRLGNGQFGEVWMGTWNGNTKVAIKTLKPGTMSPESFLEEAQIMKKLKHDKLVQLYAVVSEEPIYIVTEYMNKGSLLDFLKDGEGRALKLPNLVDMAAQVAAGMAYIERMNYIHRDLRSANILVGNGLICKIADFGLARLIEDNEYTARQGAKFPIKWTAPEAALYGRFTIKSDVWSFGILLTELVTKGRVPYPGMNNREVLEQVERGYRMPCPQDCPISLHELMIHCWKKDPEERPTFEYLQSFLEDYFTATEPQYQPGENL

For the compound `COc1ccc2ncnc(Nc3ccc(OCc4ccccc4)cc3)c2c1`, the inhibition in assay [1] came out at 1.06%; in assay [2], 0.79%; in assay [3] it was 4.16%; in assay [4], 1.74%; in assay [5], 1.37%; in assay [6], 4.45%. The inhibition in assay [7] is 2.35%; in [8], 2.47%; in assay [9], 2.49%; in assay [10] it was -0.31%; in assay [11], 4.48%; in assay [12] it was 2.95%. Also, the inhibition in assay [13] was 0.42%; in assay [14] it was 2.89%; in assay [15] it was 8.02%; in assay [16], -0.47%; in [17], 0.28%; in assay [18], 3.05%. Also, the results for the inhibition in assay [19] and in assay [20] were 3.66% and 2.39%, respectively.
